Where “and” joins values, the source holds several entries; their conditions need not be identical. Equal values may be shown once. Calls of active or inactive are those of the source. Cut-off read from the data, not from the text of the source, unless noted: active = parasite load remaining mostly below about 12% (no sharp cut-off); inactive = mostly above about 10%.
Key:
[1] = compounds altering viability of human ES cells (AID 493140; call rule not given here;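 note: cells exposed to compounds for four days before counting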); conditions: human embryonic stem cell survival screen; stronger effect = higher value
[2] = P. berghei load reduction in hepatocytes – cell-based, HepG2, luciferase luminescence, HepG2 viability, primary screen (AID 624349);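 note: 100% = mean of DMSO negative control wells on the same plate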; conditions: P. berghei liver stage in HepG2, luciferase luminescence, concentration not given here; parasite load remaining: stronger effect = lower value; viability: measured here: HepG2 viability without parasites
[3] = Wnt pathway potentiators raising nuclear beta-catenin – imaging, WNT3A-conditioned medium, mouse C2C12, NPC library, primary screen (AID 1117326; in the data active = nuclear beta-catenin stimulation mostly above about 4.2%, no sharp cut-off; inactive = mostly below about 10%); conditions: stronger effect = higher value
[4] = stimulators of insulin release from INS-1E, primary screen, cell-based, 5 mM glucose, NPC library (AID 1117329;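 active = compound raises insulin release from rat beta cells at 5 mM glucose, no numeric limit stated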); conditions: rat INS-1E insulin secretion, at 10 µM, stronger effect = higher value
[5] = growth inhibition of GSK3B-pretreated HCT116 cells – cell-based, CellTiter-Glo, 0.2 to 20 µM (AID 1117336;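 active = compounds lowering colon cancer cell viability after pretreatment blocking the GSK3B kinase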); conditions: HCT116 viability after GSK3B inhibitor, at 20 µM, stronger effect = higher value
[6] = inhibition of endothelial tube formation, primary screen, imaging, VEGF stimulated, CD31 staining, tube area, NPC library (AID 1117340;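 active = compound that reduces growth-factor-driven endothelial tube area in a mixed cell culture, no cutoff stated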); conditions: VEGF-stimulated ADSC/ECFC co-culture, at 10 µM, stronger effect = higher value
[7] = GLP1 release stimulators, primary, NCI-H716, NPC library (AID 1117341;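 active = compound raises GLP1 secretion from the human gut endocrine cells, with no numeric limit stated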); conditions: NCI-H716 cells, at 10 µM, stronger effect = higher value
[8] = HCT116 colon cancer cell growth inhibition, primary screen, CellTiter-Glo luminescence, NPC library (AID 1117342;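 active = compounds that lower survival of HCT116 colon cancer cells in the luminescence readout, no numeric limit stated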); conditions: at 20 µM (top of the series)
[9] = reduced SW480 viability measured with CellTiter-Glo, NPC library, primary (AID 1117343;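 active = compounds that lower viability of the colon cancer cells in the luminescence readout, with no numeric limit stated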); conditions: CellTiter-Glo luminescence; at 20 µM (top of the series) unless noted
[10] = NPC library primary testing for decreased DLD-1 cell viability via CellTiter-Glo (AID 1117346;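 active = compounds that lower survival of DLD-1 colon cancer cells in the luminescence readout, no cutoff given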); conditions: DLD-1 viability, CellTiter-Glo luminescence; at 20 µM (top of the series)
[11] = EMT-state selective cytotoxicity in co-culture – imaging, PC-3E GFP, TEM4-18 mCherry, primary screen (AID 1345086;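 active = compounds killing one labelled cell type while sparing the other, by normalised counts and ratio limits, not self-fluorescent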;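 for all read-outs here: cells exposed to compound for 72 h before imaging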;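 for red/green cell ratio (normalised): normalised mesenchymal count divided by normalised epithelial count so high means epithelial killing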); conditions: PC-3E GFP / TEM4-18 mCherry co-culture, imaging cell counts, at 1 µM; for red/green cell ratio (normalised): actives lie on both sides, counts scaled to control wells, 1 = unselective
[12] = MELAS cybrid and Rieske KO viability enhancers – cell-based, MELAS cybrids, Rieske KO mouse fibroblasts, CellTiter-Glo, primary screen (AID 1508586;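 active = mean z-score across replicates of 1.96 or higher in either the MELAS or the Rieske mutant cell line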;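 note: z relative to plate mean and SD of compound and empty wells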); conditions: low glucose
[13] = molecular target: NAD(+) hydrolase SARM1 (Homo sapiens) (UniProt Q6SZW1); experiment: blocking NAD cleavage by SARM1 SAM-TIR – cell lysate, NAD-Glo luminescence (AID 1508614;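 active = compound whose remaining NAD level is above about 45 nM, limit read from the data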;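 note: higher remaining NAD means stronger inhibition of SARM1 NADase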); conditions: SAM-TIR HEK293T lysate NADase, at 1 µM, stronger effect = higher value
Sequence of NAD(+) hydrolase SARM1 (Homo sapiens) (Q6SZW1 whole entry, looked up): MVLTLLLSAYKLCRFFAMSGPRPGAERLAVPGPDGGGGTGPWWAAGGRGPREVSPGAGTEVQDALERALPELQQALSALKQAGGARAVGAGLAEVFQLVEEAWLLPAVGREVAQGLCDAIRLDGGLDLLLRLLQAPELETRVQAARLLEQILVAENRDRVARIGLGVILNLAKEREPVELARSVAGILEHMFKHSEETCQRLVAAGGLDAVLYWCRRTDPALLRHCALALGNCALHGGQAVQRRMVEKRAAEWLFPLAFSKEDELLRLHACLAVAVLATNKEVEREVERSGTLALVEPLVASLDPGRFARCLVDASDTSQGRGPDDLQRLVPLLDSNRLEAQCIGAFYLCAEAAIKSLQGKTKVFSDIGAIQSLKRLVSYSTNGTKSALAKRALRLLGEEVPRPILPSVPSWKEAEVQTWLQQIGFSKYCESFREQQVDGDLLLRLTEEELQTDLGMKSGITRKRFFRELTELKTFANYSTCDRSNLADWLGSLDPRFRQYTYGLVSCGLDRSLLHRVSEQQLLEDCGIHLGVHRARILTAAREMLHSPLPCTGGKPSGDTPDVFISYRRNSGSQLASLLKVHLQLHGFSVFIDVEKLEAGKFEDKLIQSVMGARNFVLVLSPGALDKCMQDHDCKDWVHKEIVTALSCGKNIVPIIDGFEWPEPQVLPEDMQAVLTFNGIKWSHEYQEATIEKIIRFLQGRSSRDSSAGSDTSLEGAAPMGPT

[14] = viability loss with induced miR-34 in A549 – imaging, A549 dox-inducible miR-34, nuclei and caspase counts, primary screen (AID 1347080;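 active = compounds whose cell count with miR-34 switched on is under 0.7 times the count with it off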); conditions: A549 miR-34 inducible, Hoechst nuclei count, 48 h
[15] = growth inhibition, single agent or in combination, cell-based, chromothripsis tumors, cisplatin or BGB combos (AID 1671449; in the data active = inhibition above about 80%;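 note: cells exposed for 96 hours; 0% = vehicle DMSO and 100% = killing by high DMSO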); conditions: LFS_MB_P medulloblastoma cells
[16] = growth inhibition, single agent and combos, cell-based, chromothripsis tumors, cisplatin or BGB combos (AID 1671450; in the data active = inhibition above about 80%;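 note: cells exposed to compound for four days; 0% = vehicle DMSO and 100% = cell killing by high DMSO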); conditions: HDN33 neuroblastoma cells, stronger effect = higher value
[17] = growth inhibition, single agents and combos, ICB984, cell-based, cisplatin or BGB combos, synergistic combos for chromothripsis tumors (AID 1671451; call rule not given here;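 note: cells exposed for 96 hours before readout; 0% = vehicle DMSO and 100% = killing by high DMSO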); conditions: ICB984 medulloblastoma cells, drug combinations, stronger effect = higher value
[18] = growth inhibition, single agents and combos, HTB85, cell-based, BGB or cisplatin IC20 combos, synergistic combos for chromothripsis tumors (AID 1671453; in the data active = inhibition above about 80%;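 note: cells exposed for 96 hours before readout; 0% = vehicle DMSO and 100% = high DMSO killing control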); conditions: HTB85 osteosarcoma cells, drug combinations, stronger effect = higher value
[19] = growth inhibition, MDA-MB-436, cell-based, BGB or cisplatin combos, synergistic combos for chromothripsis tumors (AID 1671458; call rule not given here;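 note: cells exposed for 96 hours; 0% = vehicle DMSO and 100% = killing by high DMSO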); conditions: MDA-MB-436 breast carcinoma growth inhibition, drug combinations, stronger effect = higher value
[20] = measured here: epithelial PC-3E GFP cell survival
[21] = measured here: mesenchymal TEM4-18 mCherry cell survival
[22] = MELAS cybrid survival, CellTiter-Glo 48 h, stronger effect = higher value
[23] = Rieske KO mouse fibroblast survival, CellTiter-Glo 72 h
[24] = stronger effect = lower value, cell number ratio, induced over uninduced
[25] = measured here: relative caspase fold change +Dox/-Dox
[26] = measured here: total cells with miR-34 induction, stronger effect = lower value
[27] = measured here: total cells without miR-34 induction

With NC(N)=NC(N)=NCCc1ccccc1 the survival [1] was 15 (inactive), the parasite load remaining [2] was -0.135% (inactive) and 69.8% (inactive) and 0.98% (inactive) and the viability [2] was 41.9% and 91.2% and 89.5%. For the same compound, the nuclear beta-catenin stimulation ([3]; at 10 µM) was 0% (inactive), the nuclear beta-catenin stimulation ([3]; stimulation, at 2 µM) was 1.1% and the insulin secretion stimulation [4] was -0.2% (inactive). For the same compound, the viability decrease [5] was 27.4% (inactive), the tube area decrease [6] was 27.6% (inactive) and the GLP1 secretion stimulation [7] was -0.4% (inactive). For the same compound, the inhibition of viability [8] was 9.6% (inactive), the viability decrease (inhibition) [9] was 70.3% (active) and the viability decrease (inhibition) [10] was 9.45% (inactive). The red/green cell ratio (normalised) [11] was 0.86 (inactive), the normalised cell number [11, 20] was 1.06 and the normalised cell number [11, 21] was 0.91. The z-score [12, 22] was -0.896 (inactive) and -0.373 (inactive) and -0.362 (inactive), the z-score [12, 23] was -0.647 and 0.306 and -0.384 and the remaining NAD [13] was 10 nM (inactive).

In the case of CCCCCCCCCCCCCCCCCCCCCCO, the parasite load remaining [2] is reported as 85.5% (inactive), the viability [2] is reported as 109% and the nuclear beta-catenin stimulation ([3]; at 10 µM) is reported as 3.4% (inactive). For the same compound, the nuclear beta-catenin stimulation ([3]; stimulation, at 2 µM) was 2.9%, the insulin secretion stimulation [4] was -2.5% (inactive) and the viability decrease [5] was -7.2% (inactive). The tube area decrease [6] was -8.1% (inactive), the GLP1 secretion stimulation [7] was 1.1% (inactive) and the inhibition of viability [8] was -36.7% (inactive). For the same compound, the viability decrease (inhibition) [9] was 16.6% (inactive), the viability decrease (inhibition) [10] was 7.8% (inactive) and the red/green cell ratio (normalised) [11] was 1.1 (inactive). The normalised cell number [11, 20] was 0.99, the normalised cell number [11, 21] was 1.09 and the fold change [14, 24] was 0.841 (inactive). It also gave a fold change [14, 25] of 5.17, a cell count [14, 26] of 10500 and a cell count [14, 27] of 12500. For the same compound, the remaining NAD [13] was 10 nM (inactive).

In the case of CCN(CC)C(=O)c1ccc(O)c(OC)c1, the survival [1] is reported as 14.3 (inactive), the parasite load remaining [2] is reported as 98.8% (inactive) and 82.6% (inactive) and 34.4% (inactive) and the viability [2] is reported as 116% and 78.8% and 105%. For the same compound, the nuclear beta-catenin stimulation ([3]; at 10 µM) was 0.4% (inactive), the nuclear beta-catenin stimulation ([3]; stimulation, at 2 µM) was -0.5% and the insulin secretion stimulation [4] was -1.1% (inactive). For the same compound, the viability decrease [5] was -5.6% (inactive), the tube area decrease [6] was 19.7% (inactive) and the GLP1 secretion stimulation [7] was -0.9% (inactive). For the same compound, the inhibition of viability [8] was -33.9% (inactive), the viability decrease (inhibition) [9] was 107% (active) and the viability decrease (inhibition) [10] was -2.25% (inactive). For the same compound, the red/green cell ratio (normalised) [11] was 1.01 (inactive), the normalised cell number [11, 20] was 1.04 and the normalised cell number [11, 21] was 1.06. For the same compound, the fold change [14, 24] was 0.99 (inactive) and 0.899 (inactive) and 0.849 (inactive), the fold change [14, 25] was 1.08 and 1.38 and 3.96 and the cell count [14, 26] was 10300 and 8560 and 11800. For the same compound, the cell count [14, 27] was 10400 and 9520 and 13900, the z-score [12, 22] was -0.598 (inactive) and the z-score [12, 23] was -0.406. The remaining NAD [13] was 10 nM (inactive).

In the case of O=C(O)c1cc(=O)[nH]c(=O)[nH]1, the nuclear beta-catenin stimulation ([3]; at 10 µM) is reported as 2.7% (inactive), the nuclear beta-catenin stimulation ([3]; stimulation, at 2 µM) is reported as 1.2% and the insulin secretion stimulation [4] is reported as -0.7% (inactive). The viability decrease [5] was 0.3% (inactive), the tube area decrease [6] was -4.9% (inactive) and the GLP1 secretion stimulation [7] was 2.6% (inactive). The inhibition of viability [8] was 1.8% (inactive), the viability decrease (inhibition) [9] was 18.7% (inactive) and the viability decrease (inhibition) [10] was 0.25% (inactive). The red/green cell ratio (normalised) [11] was 0.81 (inactive), the normalised cell number [11, 20] was 1.22 and the normalised cell number [11, 21] was 0.99. For the same compound, the fold change [14, 24] was 0.909 (inactive) and 0.91 (inactive), the fold change [14, 25] was 0.683 and 0.794 and the cell count [14, 26] was 8860 and 8140. The cell count [14, 27] was 9750 and 8950, the z-score [12, 22] was -0.414 (inactive) and the z-score [12, 23] was -0.146. For the same compound, the remaining NAD [13] was 10 nM (inactive), the inhibition ([15]; at 0.5 µM, stronger effect = higher value) was -14.8% (inactive) and 6.04% (inactive) and the inhibition ([15]; measured here: combination with BGB IC20, at 0.005 µM) was -3.6% and -6.88%. The inhibition ([15]; measured here: combination with BGB IC40, at 0.005 µM) was 28.3% and -31.4%, the inhibition ([15]; measured here: combination with BGB IC40, at 0.05 µM) was -7.85% and -7.79% and the inhibition ([15]; measured here: combination with cisplatin, at 0.5 µM, stronger effect = higher value) was -24.1% and -4.55%. For the same compound, the inhibition ([15]; measured here: combination with cisplatin, at 5 µM, stronger effect = higher value) was -5.53% and -40.7%, the inhibition ([16]; BGB combo, at 5 µM) was 13.5% and -51.1% and the inhibition ([16]; at 0.5 µM) was 15.1% (inactive) and -24.6% (inactive). The inhibition ([16]; cisplatin combo, at 5 µM) was 14.4% and -17.2%, the inhibition ([16]; measured here: with BGB IC20 combination, at 0.5 µM) was 10.5% and -14.2% and the inhibition ([16]; measured here: with cisplatin IC20 combination, at 0.5 µM) was 24.7% and -33.5%. The inhibition ([16]; single agent, at 5 µM) was 12.4% and -40.1%, the inhibition ([17]; BGB IC20 combo, at 0.005 µM) was -7.3% and -18.5% and the inhibition ([17]; BGB IC40 combo, at 0.005 µM) was -15.2% and -60.1%. For the same compound, the inhibition ([17]; BGB IC40 combo, at 0.05 µM) was 9.75% and -38.4%, the inhibition ([17]; at 0.5 µM) was 7.77% (inactive) and -27.4% (inactive) and the inhibition ([17]; cisplatin combo, at 0.05 µM) was 9.75% and -43.9%. The inhibition ([17]; cisplatin combo, at 0.5 µM) was -1.72% and -34.4%, the inhibition ([17]; cisplatin combo, at 5 µM) was 27.1% and -45.2% and the inhibition ([17]; measured here: 5 uM single agent, at 5 µM) was 8.32% and 10.3%. For the same compound, the inhibition ([18]; at 0.5 µM) was 5.03% (inactive) and -15.1% (inactive), the inhibition ([18]; measured here: with BGB IC20, at 0.5 µM) was -2.41% and -19.2% and the inhibition ([18]; measured here: with BGB IC20, at 5 µM) was 15.1% and -5.19%. For the same compound, the inhibition ([18]; measured here: with cisplatin IC20, at 0.5 µM) was 6.2% and -21.8%, the inhibition ([18]; measured here: with cisplatin IC20, at 5 µM) was 13% and -19.1% and the inhibition ([18]; single agent, at 5 µM) was 16% and -13.4%. The inhibition ([19]; at 0.5 µM) was 2.87% (inactive) and -29.1% (inactive), the inhibition ([19]; measured here: BGB combination, at 0.5 µM) was 7.16% and -31.6% and the inhibition ([19]; measured here: BGB combination, at 5 µM) was 4.32% and -38.3%. The inhibition ([19]; measured here: cisplatin combination, at 0.5 µM) was -8.53% and -32.8% and the inhibition ([19]; measured here: cisplatin combination, at 5 µM) was 21.8% and -35.6%.
